From PubChem BioAssay (NCATS)
Inconclusive results are not listed. Entries that show only a call come without a potency. Unmarked numbers belong to inactive results. Calls of active or inactive are those of the source. Calls come from the whole dose curve; as a rule, active = well fitted inhibition curve with a large enough effect; inconclusive = small, poorly fitted or top-dose-only effect; inactive = flat fitted curve, though single readings scatter.

Assay: P-glycoprotein substrates identified in KB-8-5-11 adenocarcinoma cell line, qHTS therapeutic library screen (AID 1346987); note: nearly all actives have a fitted effect of over 65% in size; for activity change, negative = cytotoxicity: series mostly up to about 44 µM
How it was run: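 KB-8-5-11: colchicine-selected sub-line of KB-3-1 over-expressing P-gp; assay medium lacked colchicine. 72 h drug exposure at 37 degree C, CellTiter-Glo.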
Potency is the fitted concentration of half-maximal effect.

Structure (SMILES)	Potency	activity change, negative = cytotoxicity
CC(=O)N[C@@H](C(=O)O[C@H]1CCC(C)(C)[C@@H]2CCC3=C(COC3=O)[C@@]12C)C(C)C	inactive	–
C=C1C(=O)O[C@H]2[C@H]1CC/C(C)=C/CC[C@@]1(C)O[C@@H]21	inactive	–
O=C(/C=C\n1cnc(-c2cc(C(F)(F)F)cc(C(F)(F)F)c2)n1)N1CC(F)(F)C1	0.461 µM (active)	–
O=C(O)c1cc(I)ccc1NC(=O)[C@H](Cc1ccccc1)NCc1ccccc1	inactive	–
CCc1cnn2c(NCc3ccc[n+]([O-])c3)cc(N3CCCCC3CCO)nc12 (stereo unspecified)	0.206 µM (active)	–
C=C[C@@](C)(O)CC/C=C(\C)C(=O)O[C@@H]1[C@@H]2O[C@]2(C)[C@H]2[C@H](O[C@@H]3O[C@H](CO)[C@@H](O)[C@H](O)[C@H]3O)OC=C[C@@]12O	inactive	–
C[C@@H]1CC[C@]2(C(=O)O)CC[C@]3(C)C(=CCC4[C@@]5(C)CC[C@H](O)C(C)(C)C5C(O)C[C@]43C)[C@@H]2[C@]1(C)O (stereo partly specified)	inactive	–
C=CC/C=C\C/C=C\CCCCCCCc1cccc(O)c1C(=O)O	inactive	–
O=C1CC2(CCCC2)[C@H](O)C(=O)N1CCCCN1CCN(c2ncccn2)CC1	inactive	–
CC1OC(OC2C(O)C(OC3CCC4(C)C(CCC5(C)C4CC=C4C6CC(C)(COC7OC(CO)C(O)C(O)C7O)CC(O)C6(C)CCC45C)C3(C)C)OC(C(=O)O)C2O)C(O)C(O)C1OC1OCC(O)C(O)C1O (stereo unspecified)	–	1.43% [at 9.29 µM]
C=CC(=O)Nc1cccc(CN2C(=O)N(c3c(Cl)c(OC)cc(OC)c3Cl)Cc3cnc(NCCCCN(CC)CC)nc32)c1	inactive	–
CC(=O)NCC(=O)N1C2CCC1c1cc(Nc3ncc(C(F)(F)F)c(NC4CCC4)n3)ccc12 (stereo unspecified)	1.84 µM (active)	–
C[C@@H]1C[C@@H]2O[C@H]2/C=C\C=C\C(=O)Cc2c(Cl)c(O)cc(O)c2C(=O)O1	1.01 µM (active)	–
Cc1cc(C)c(CNC(=O)c2cc(-c3ccc(CN4CCOCC4)cc3)cc3c2cnn3C2CCCC2)c(=O)[nH]1	inactive	–
CC1COC2(OC3CC4C5CC(O[C@@H]6O[C@H](C)[C@@H](O[C@@H]7O[C@@H](C)[C@H](O)[C@@H](O)[C@H]7O)[C@H](O)[C@H]6O)C6CC(O)CCC6(C)C5CCC4(C)C3C2C)C(O)C1 (stereo partly specified)	inactive	–
CC1(C)CC2C(O)c3cocc3CC(C)(O)C2C1 (stereo unspecified)	inactive	–

Structure (SMILES)	Potency	activity change, negative = cytotoxicity
CC(C)/C=C1\NC(=O)C(C(C)C)n2c1nc1c(c2=O)C=CC=CO1 (stereo unspecified)	inactive	–
CC1(C)CCC2(C(=O)OC3OC(CO)C(O)C(O)C3O)CCC3(C)C(=CCC4C5(C)CCC(OC6OC(C(=O)O)C(OC7OC(CO)C(O)C(O)C7O)C(OC7OC(CO)C(O)C(O)C7O)C6O)C(C)(C)C5CCC43C)C2C1 (stereo unspecified)	–	4.92% [at 9.29 µM]
CC1=C(CCC(C)O[C@@H]2O[C@H](CO)[C@@H](O)[C@H](O)[C@H]2O)C(C)(C)CCC1=O (stereo partly specified)	inactive	–
Cc1ccc(C(=O)N(CCCN)C(c2nc3cc(Cl)ccc3c(=O)n2Cc2ccccc2)C(C)C)cc1 (stereo unspecified)	0.517 µM (active)	–
CC(O)/C=C/C1(O)C2(C)COC1(C)CC(O)C2 (stereo unspecified)	inactive	–
C/C(=C\CC[C@@H](C)[C@H]1CC(O)[C@@]2(C)C3CC[C@H]4C(C)(C)[C@@H](OC5OCC(O)C(O)C5OC5OC(CO)C(O)C(O)C5O)CC[C@@]45C[C@@]35CC(O)[C@]12C)C(=O)O (stereo partly specified)	inactive	–
CC(C)(C)CCN1C[C@@H]2C(CNC(=O)c3cc(Cl)cc(Cl)c3)[C@@H]2C1 (stereo partly specified)	inactive	–
C=C(CO)C12OC1C1(C)C(=CC2=O)C(O)C(O)CC1C (stereo unspecified)	inactive	–
O=C(CCCCN1CCOCC1)Nc1ccc(-c2cccnc2)cc1	inactive	–
O=C(CC(c1ccccc1)c1ccccc1)N1CCN(C(c2ccccc2)c2ccccc2)CC1	16.4 µM (active)	–
O=C(O[C@H]1[C@@H]2C[C@@H]3OC[C@](O)([C@@H]1Cl)[C@H]2C(O[C@@H]1O[C@H](CO)[C@@H](O)[C@H](O)[C@H]1O)O3)c1ccc(O)c(O)c1 (stereo partly specified)	inactive	–
C/C=C/c1ccc2oc(-c3ccc(O)c(OC)c3)c(C)c2c1	inactive	–
C=C[C@]1(C)C=C2CCC3C(C)(CCC[C@@]3(C)C(=O)O)C2CC1 (stereo partly specified)	inactive	–
C/C=C/C=C/C(O)=C1\C(=O)[C@]2(C)C3C(C(=O)CC/C=C/C)=C(O)C4(C)C1[C@]1(C)O[C@@]4(O)[C@@]3(C)O[C@@]12O	inactive	–
NC(=O)c1cnc(NCCc2ccc(O)c(Cl)c2)nc1NCc1ccccc1	10.3 µM (active)	–
